The values that follow come from PubChem BioAssay AID1694 (National Center for Advancing Translational Sciences (NCATS), 2009).

Each structure is given as a SMILES string. Records with an inconclusive call do not appear. Values without a mark were called inactive. Calls of active or inactive are those of the source. Calls come from the whole dose curve; as a rule, active = well fitted curve in the direction sought with a large enough effect; inconclusive = small, poorly fitted or top-dose-only effect, or another doubt; inactive = no such curve, though single readings can be large or run the other way.

The test is described as follows: Confirmation Concentration-Response Assay for Inhibitors of Tau Fibril Formation, Total Fluorescence Counterscreen for Fluorescence Polarization. As to conditions: Alexa594-tau K18 total fluorescence counterscreen, interference, tau K18 with P301L mutation; series mostly up to 100 µM; fluorescence change, negative = quenching: at the top concentration. An excerpt: NIH Molecular Libraries Probe Production Network [MLPCN] NIH Chemical Genomics Center [NCGC] MLPCN Grant: X01 MH083262-01 Assay Provider: Carlo Ballatore, University of Pennsylvania NCGC Assay Overview: The microtubule-associated protein tau is an abundant protein in the axons of neurons that stabilizes microtubules. With its ability to modulate microtubule dynamics, tau contributes directly or indirectly, to key structural and regulatory cellular functions. Particularly important is the influence tau exerts on axonal transport, which allows signaling molecules, trophic factors and other essential cellular constituents to travel along the axons. Under pathological conditions, tau becomes sequestered into insoluble aggregates called neurofibrillary tangles. This phenomenon is believed to have pathological consequences by promoting axonal transport deficits that ultimately lead to synaptic dysfunction and neuronal loss. To identify inhibitors of tau aggregation, a heparin-induced tau fibril formation assay was used that employed a recombinantly expressed fragment of tau, K18 (Q242-E372), bearing a P301L mutation (Gustke et al. 1994; Hong et al. 1998). […] Total fluorescence (555 nm excitation and 632 nm emission) was measured to identify fluorescent or absorbent compounds at this wavelength. Such compounds may be artifacts that interfere with the Alexa 594 Tau fluorescence polarization assay. Gustke, N., B. Trinczek, et al. (1994). "Domains of tau protein and interactions with microtubules." Biochemistry 33(32): 9511-22. Hong, M., V. Zhukareva, et al. (1998). "Mutation-specific functional impairments in distinct tau isoforms of hereditary FTDP-17." Science 282(5395): 1914-7. Li, W. and V. M. Lee (2006). "Characterization of two VQIXXK motifs for tau fibrillization in vitro." Biochemistry 45(51): 15692-701. von Bergen, M., S. Barghorn, et al. (2001). "Mutations of tau protein in frontotemporal dementia promote aggregation of paired helical filaments by enhancing local beta-structure." J Biol Chem 276(51): 48165-74.
For screening, 2 uL/well human K18 P301L (15 uM unlabeled and 0.24 uM Alexa 594-labeled tau final concentrations) in reagent buffer (100 mM sodium acetate pH 7) was dispensed into black solid 1536-well plates (Grenier) using a solenoid-based dispenser. Following transfer of 23 nL compound or DMSO vehicle by a pin tool, 2 uL/well heparin (20 uM final concentration) in reagent buffer was added and the plate centrifuged 15 s at 1000 RPM. Plates were incubated 6 hr at 37 C and then 1 uL/well ThT (30 uM final concentration) was added. After a 1 hr ambient incubation, the plates were read by an Envision (Perkin Elmer) to monitor Alexa 594 FP (555 nm excitation and 632 nm emission). Keywords: NIH Roadmap, MLPCN, MLI, MLSMR, NCGC, qHTS, tau, tauopathies, Alzheimer's disease, fibril, neurodegeneration, aggregation
On to `COc1ccc2c(c1)c(CC(=O)Nc1ccc(C(C)=O)cc1)c(C)n2C(=O)c1ccc(Cl)cc1`, for which the “fluorescence change, negative = quenching” value (from here on “fluorescence change”) was -12.3%.
Still for that read-out and setting: for `Cc1cc2c(N)cccc2nn1` the value was 29.3%; for `O=S(=O)(c1ccc(NC(=S)N/N=C/c2ccc(N3CCOCC3)cc2)cc1)N1CCOCC1`, 2.35%; for `Cc1ccc(NCc2cc3cc4c(cc3n(CC(=O)Nc3ccc(C)cc3)c2=O)OCCO4)cc1`, -9.33%.
Turning to `NCCc1ccc(O)c(O)c1`, the “fluorescence change” value was -17.2%.
For the compound `O=C(Nc1sc2c(c1C(=O)Nc1cccc(Cl)c1)CCCC2)c1cccs1`, the “fluorescence change” value was -14.5% [at 57.1 µM].
Regarding `CN(C)c1ccc(-c2cc[nH]c(=O)c2N)cc1`, the “fluorescence change” value is -17.8%.
Turning to `O=C(O)CC1S/C(=N/N=C/c2ccc(-c3ccccc3[N+](=O)[O-])o2)NC1=O` (stereo not given), the “fluorescence change” value is 4.83%.
Turning to `CCN(CC)C(=O)c1nn(-c2ccc(OC)cc2)c(=O)c2c(N)scc12`, the “fluorescence change” value was -20.1% [at 57.1 µM].
Same read-out and setting: then `O=C(Cc1ccccc1)Nc1sc2c(c1C(=O)Nc1cccc(Cl)c1)CCCC2`, with -7.93% [at 57.1 µM]; and `CCOC(=O)N1CCN(C(=O)CN2C(=O)/C(=C\c3cccc(OC)c3)SC2=S)CC1`, with -16.9% [at 57.1 µM].
Same read-out and setting: for `Cn1ncc(Cl)c1C(=O)Nc1cccc(Cl)c1` the value was 8.4%; for `Cc1ccc(NC(=O)N2CCN(c3ccccn3)CC2)cc1`, 5.36%.
For the compound `CCOC(=O)c1nn(-c2cccc(C(F)(F)F)c2)c(=O)c2c(N)scc12`, the Potency was 1.58 µM [quencher] (active).
On to `COC(=O)c1c(NC(=O)CCCOc2cccc(C)c2)sc2c1C(C(=O)OC)CC2` (stereo not given), for which the “fluorescence change” value is 2.92%.
Still for that read-out and setting: for `O=S(=O)(c1ccc(N=C2NN=C(c3cc(F)ccc3F)CS2)cc1)N1CCOCC1` the value was -19.6%; for `CCOC(=O)c1nn(-c2ccccc2)c(=O)c2c(N)sc(C)c12`, -20.4% [at 57.1 µM].
On the same count and under the same terms, for `NC(=O)c1nn(-c2ccccc2)c(=O)c2c(N)scc12` the value was 1.1% [at 57.1 µM]; for `COc1ccc2[nH]c(=O)c(CNc3ccccc3OC)cc2c1`, -10.1%; for `COc1ncc(-c2ccccc2)cc1N`, -2.67% [at 57.1 µM].
As for `O=C(Cc1ccccc1)Nc1sc2c(c1C(=O)Nc1ccc(Cl)cc1)CCOC2`, the “fluorescence change” value was -16.6% [at 57.1 µM].
Still for that read-out and setting: then `Nc1cc(-c2ccncc2)c[nH]c1=O`, with 0.824%; and `CC(C)C(C)NC(=O)CSc1nc2scc(-c3ccco3)c2c(=O)n1-c1ccccc1` (stereo not given), with 24.5%.
The same measure, in the same setting: for `COC(=O)c1c(N)sc2c1C(C(=O)OC)CC2` (stereo not given) the value was -4.91% [at 57.1 µM]; for `Nc1scc2c(C(=O)O)nn(-c3ccccc3)c(=O)c12`, 4.44% [at 57.1 µM].
